From PubChem BioAssay
CYP2C9 act = increases human cytochrome P450 2C9 activity; P11712; 1.4% of 96,000 active; recombinant CYP2C9, luciferin-H conversion, luminescence; active compounds read high; factor 1 = untreated enzyme, 0 = blocked; activation factor at 5 µM;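 active = activation factor of 2 or more for CYP2C9 at a 5 µM dose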;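 also: 0 = sulfaphenazole-blocked wells and 1 = vehicle-only wells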
CYP2C9 inhib = human CYP2C9 inhibition; AID 777; inhibition, % at 5 µM; CYP2C9 Supersomes, luciferin-H conversion, luminescence; P11712; 20% of 96,000 active;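 active = blocking of liver enzyme CYP2C9 beyond about 50% at 5 µM, limit read from the data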
CYP2C19 inh = inhibitors of human CYP2C19; P33261; CYP2C19 Supersomes, luciferin-H EGE luminescence, 30 min; inhibition, % at 5 µM; 21% of 96,000 active; AID 778;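 active = CYP2C19 inhibition above a set limit at 5 µM in the primary screen, cut at about 50% in these data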;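 also: plate controls were negative control wells for no effect and 2.5 mM tranylcypromine positive control for full effect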
Target sequence (P33261 whole entry, looked up): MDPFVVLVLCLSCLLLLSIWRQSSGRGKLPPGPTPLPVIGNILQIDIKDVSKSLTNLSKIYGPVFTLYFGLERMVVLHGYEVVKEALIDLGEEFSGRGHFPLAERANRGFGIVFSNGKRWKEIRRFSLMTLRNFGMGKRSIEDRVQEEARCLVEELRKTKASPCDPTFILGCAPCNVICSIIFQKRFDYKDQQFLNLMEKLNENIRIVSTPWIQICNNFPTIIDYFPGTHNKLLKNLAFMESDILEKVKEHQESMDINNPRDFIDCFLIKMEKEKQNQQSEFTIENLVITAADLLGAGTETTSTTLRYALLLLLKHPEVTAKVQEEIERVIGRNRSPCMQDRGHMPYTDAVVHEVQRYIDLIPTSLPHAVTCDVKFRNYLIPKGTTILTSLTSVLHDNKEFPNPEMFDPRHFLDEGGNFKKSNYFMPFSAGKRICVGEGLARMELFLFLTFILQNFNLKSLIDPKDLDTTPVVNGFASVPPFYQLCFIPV
CYP2C19 act = cytochrome P450 2C19 (human) activation. P33261. recombinant CYP2C19, luciferin-H EGE luminescence; active compounds read high; 0 = fully inhibited enzyme, 1 = untreated enzyme. activation factor at 5 µM. 96,000 tested, under 10 active. AID 1025;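 active = activation factor of at least 2 at 5 µM in the primary screen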;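 also: 0 = wells with 2.5 mM tranylcypromine and 1 = vehicle-only wells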
Starred values were filed as active, the others as inactive. Rows were chosen to be rich in hits. Some 31% of all compounds tested hit in one or more screens of this group.

SMILES	CYP2C9 act	CYP2C9 inhib	CYP2C19 inh	CYP2C19 act
CN1CCN(C(=O)c2ccc3c(=O)n(Cc4ccco4)c(=S)[nH]c3c2)CC1	0.6	42.6	23.7	0.8
CC(=O)N1C(C(=O)O)CSC1c1ccc(C)cc1 (configuration not stated)	1.1	-9.4	-24.7	1.2
O=C1/C(=C/c2cccnc2)Oc2cc(OS(=O)(=O)c3ccc(F)cc3)ccc21	0.2	83.6*	44.8	0.6
CC(C)=CC(=O)Nc1ccc(Br)cc1	0.3	73.2*	23.0	0.8
O/N=C1\CCc2cc(Cl)ccc21	1.1	-7.7	13.9	0.9
Cc1ccc(C(=O)Oc2cc(C)n(C)c(=O)c2)cc1	1	-0.6	0.2	1
COC(=O)c1cc(NC(=O)Nc2cc(OC)ccc2OC)cc(C(=O)OC)c1	0.5	51.1*	41.7	0.6
CCOC(=O)c1c(-c2ccc(C)o2)csc1NC(=O)CN1CCOCC1	0.3	72.1*	54.0*	0.5
CCCCCCc1nc2ccccc2c(=O)n1NC(=O)c1c(O)c2cccc3c2n(c1=O)CCC3	0.6	40.4	1.3	1
COC(=O)c1c(C(=O)OC)c(-c2ccccc2)n2c1CCC2	1.1	-6.6	11.8	0.9
CCOC(=O)c1nnn(-c2nonc2N)c1CN(CC)c1ccccc1	0.1	88.6*	99.1*	0
CC(=O)Nc1ccc(C(=O)CSc2nnc3scc(-c4ccccc4)n23)cc1	0.4	58.2*	33.8	0.7
COC(=O)C1=C(N)Oc2c(oc(CO)cc2=O)C1c1ccccc1F (configuration not stated)	0.9	9.2	-1.4	1
Cc1ccc(-c2nc3ccccc3c(C(=O)NCc3cccs3)c2C)cc1	0.1	94.7*	87.3*	0.1
CCc1cccc(OCCCCN(CC)CC)c1	0.9	6.4	7.9	0.9
Cc1nc2cc(-c3cccc(F)c3)nn2c(C)c1CCC(=O)NC(C)CCc1ccco1 (configuration not stated)	0.1	91.3*	90.7*	0.1
CC(NS(=O)(=O)c1ccccc1)C(c1cccs1)N1CCN(c2ccccc2)CC1 (configuration not stated)	0.7	28.1	18.9	0.8
O=C1c2ccccc2C(=O)N1CCc1csc(-c2cccc(Cl)c2)n1	1	1.8	99.0*	0
N#CC1=C(SCC(=O)Nc2cccc3cccnc23)NC(=O)C(C#N)C12CCCCC2 (configuration not stated)	0.1	91.3*	78.3*	0.2
O=C(CSc1nnc(COc2ccc(Cl)cc2)o1)OC1CCCCC1	1	4.6	2.7	1
Cc1ccsc1C1Nc2ccc3ncccc3c2C2=C1C(=O)CC(C)(C)C2 (configuration not stated)	0.2	80.0*	98.4*	0
CC(=O)OCc1c(F)c(F)c(-n2nc(C)cc2C)c(F)c1F	1.4	-35.1	-22.1	1.2
C=C(C)C1CC=C(C)/C(=N/NC(=O)c2ccc(NC(=O)c3cccc(C)c3)cc2)C1 (configuration not stated)	0.4	62.5*	59.4*	0.4
CC1CCCC(NS(=O)(=O)c2ccc3c(c2)OCCO3)C1C (configuration not stated)	0.4	61.3*	97.0*	0
COc1cc(NC(=O)CSc2ncccc2C(=O)OC(C)C)cc(OC)c1	0.5	50.7*	70.3*	0.3
SMILES	CYP2C9 act	CYP2C9 inhib	CYP2C19 inh	CYP2C19 act
CC(C)CNS(=O)(=O)c1ccc(CCC(=O)Nc2ccc3c(c2)OCCO3)cc1	0.4	58.0*	38.7	0.6
CC1CCCN(c2ccc(/C=C(\C#N)c3nn(-c4ccccc4)c(N)c3C#N)cc2[N+](=O)[O-])C1 (configuration not stated)	0.2	80.1*	35.3	0.6
CC(=O)N1N=C(c2ccc(Cl)cc2)OC1c1ccc(C(C)C)cc1 (configuration not stated)	0.8	22.5	54.7*	0.5
C/C(N)=C(/C#N)C(=O)CSc1nc(C2CCCCC2)n(-c2ccccc2)n1	0.2	77.2*	22.7	0.8
c1ccc2c(c1)OCC(c1nnc3n1-c1ccccc1SC3)O2 (configuration not stated)	0.2	84.8*	95.8*	0
CCOC(=O)CSc1nc(-c2ccncc2)ccc1C#N	0.7	30.1	10.8	0.9
O=C(NC(c1ccccc1)c1c(O)ccc2ccccc12)c1ccccc1Cl (configuration not stated)	0.1	93.1*	75.8*	0.2
CCOc1ccc(CNC(=O)CCn2c(=O)oc3ccccc32)cc1OC	0.9	7.6	27.0	0.7
CC(C)c1ccccc1OCC(=O)NCC(c1cccs1)N1CCOCC1 (configuration not stated)	0.8	19.4	68.1*	0.3
CC(C)CCn1c(SCC(=O)N2CC(=O)Nc3ccccc32)nc2scc(-c3cccs3)c2c1=O	1	0.2	-5.9	1.1
Fc1ccc(-n2c(Cc3ccccc3)nnc2SCc2nc(-c3cccs3)no2)cc1	0.3	74.5*	44.1	0.6
Cc1cc(C)nc(NC(=O)C(c2ccccc2)c2ccccc2)n1	0.3	70.7*	20.7	0.8
COc1ccc(C2(CNC(=O)/C=C/c3ccco3)CCCC2)cc1OC	0.5	52.9*	23.5	0.8
CC1CCCC(NC(=O)c2ccc3c(c2)N(Cc2ccccc2)C(=O)CS3=O)C1C (configuration not stated)	0.2	76.3*	41.8	0.6
CCOc1cc(S(=O)(=O)NCC2OCCc3ccccc32)c(OCC)cc1-n1cnnn1 (configuration not stated)	0.5	50.8*	31.8	0.7
O=c1c(-c2ccccc2)[n+]([O-])c2ccccc2n1O	1	-2.6	-17.1	1.2
O=C(c1ccc(CNc2c(NC3CCCCC3)c(=O)c2=O)cc1)N1CCc2ccccc21	0.8	19.2	5.2	0.9
CCOC(=O)C1NC(=O)CC1c1ccccc1 (configuration not stated)	1	-1.3	-3.1	1
COc1cccc(NS(=O)(=O)c2ccc(NC(C)=O)cc2)c1	0.8	22.1	60.2*	0.4
Cc1c(C(=O)NCc2cccnc2)oc2ccc(S(=O)(=O)N3CC(C)CC(C)C3)cc12 (configuration not stated)	0.7	26.3	8.4	0.9
COc1cc(/C=C2\SC(c3ccc(C)cc3)=NC2=O)ccc1O	0.9	12.8	36.7	0.6
CCOc1ccc(Cc2nc(C)c(CC(=O)N3CCOCC3)c(=O)[nH]2)cc1	1.2	-15.3	0.1	1
CCOc1ccc(N2CC(C(=O)OCC(=O)NCc3ccccc3)CC2=O)cc1 (configuration not stated)	0.6	38.9	15.6	0.8
CCN(CC)Cc1c(O)ccc2c(-c3ccccc3)cc(=O)oc12	1.1	-9.9	9.7	0.9
CCOC(=O)c1c(C)n(OC)c2ccc3c(no[n+]3[O-])c12	0.6	43.2	45.7	0.5
COc1ccc(NC(=O)/C(=C\c2ccc(OS(=O)(=O)c3ccc(C)cc3)cc2)NC(=O)c2ccccc2)cc1	0.6	43.3	13.9	0.9
O=C(COc1ccc(-c2ccccc2)cc1)N1CCN(C(=O)c2cccnc2)CC1	1.2	-15.1	-9.2	1.1
CCN(CC)c1cc(Oc2ccccc2)ncn1	0.7	31.2	80.0*	0.2
